Assay results published in the supplement of paper PMC10849652.
About 8,800 targets were measured; listed, in parts, are those with a hit and a random draw of the rest. About 0.5% of all pairs of compound and target were hits.

Columns and labels:
Experiment in all cases: log2 fold change, soluble protein after heating vs DMSO (PISA); higher = thermal stabilisation; K562 lysate, 10 uM; active = over 0.2 and 3.5 SD of the protein, either way, in both replicates (recomputed)
[1] = compound: C#Cc1cccc(Nc2ncnc3cc(OCCOC)c(OCCOC)cc23)c1 [erlotinib]
How it was run: (§1)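 Soluble protein was defined as the supernatant remaining after 21,000xg for 90 min, following pooling of heated aliquots and adjustment to 0.5% NP-40 at 4°C. Before that, crude K562 extract at 1 mg/mL protein in PBS pH 7.4 with 1 mM MgCl2 was treated with 10 μM compound for 30 min and heated for 3 min across 48°C-58°C. Quantification used TMTpro 16plex LC-MS/MS with channel sums equalised, and values are log-two fold changes in thermal stability relative to solvent controls from duplicates.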

[2] = compound: C/C(=N\NC(=O)C1=CC(=CC=C1)S(=O)(=O)N2CCOCC2)/C3=C(C=CC(=C3)Cl)O
How it was run: as §1

[3] = compound: C1=CC(=CC=C1C2=NC3=C(N2)C=C(C=C3)C(=O)N)OC4=CC=C(C=C4)Cl
How it was run: as §1

[4] = compound: C1=CC2=C(C=CC(=C2)/C=C\3/C(=O)NC(=NCC4=CC=CS4)S3)N=C1
How it was run: as §1

[5] = compound: C1=CC2=NC=CN=C2C=C1/C=C/3\C(=O)NC(=O)S3
How it was run: as §1

[6] = compound: C1=CC=C(C=C1)C2=NC(=C(N2)C3=CC=NC=C3)C4=CC(=C(C=C4)Cl)O
How it was run: as §1

[7] = compound: C1=CC=C2C(=C1)C3=NNC4=CC=CC(=C43)C2=O
How it was run: as §1

[8] = compound: C1CCN(C1)C(=O)NC2=CC=CC(=C2)NC3=NC=C(C(=N3)NCCC4=CN=CN4)Br
How it was run: as §1

[9] = compound: C1CN(CCC1(CC2=CC=C(C=C2)Cl)N)C3=NC=NC4=C3C=CN4
How it was run: as §1

[10] = compound: C1COCCN1CCN2C3=CC=CC=C3N=C2NC(=O)C4=CC(=CC=C4)[N+](=O)[O-] [IRAK-1-4 Inhibitor I]
How it was run: as §1

[11] = compound: C=CC(=O)N1CCC[C@@H](n2nc(-c3ccc(Oc4ccccc4)cc3)c3c(N)ncnc32)C1 [ibrutinib]
How it was run: as §1

[12] = compound: CC(=O)c1cnc2ccc(-c3cc(Cl)c(O)c(Cl)c3)nc2c1N[C@H]1CC[C@H](CN(C)C)CC1
How it was run: as §1

[13] = compound: CC(C)(C)Cn1c(N)nc2ccc(-c3[nH]c(C(C)(C)C)nc3-c3ccc(F)cc3)nc21 [ralimetinib]
How it was run: as §1

[14] = compound: CC(C)(O)CC(=O)NCCn1ccc2ncnc(Nc3ccc(Oc4cccc(C(F)(F)F)c4)c(Cl)c3)c21
How it was run: as §1

[15] = compound: CC(C)C1=C2N=C(C=C(N2N=C1)NCC3=CC=CC=C3)NCCCCCCN
How it was run: as §1

[16] = compound: CC1=C(C(CC(=O)N1)C2=CC=C(C=C2)C(F)(F)F)C(=O)NC3=C(C=C4C(=C3)C=NN4)F
How it was run: as §1

[17] = compound: CC1=C(C2=C(C=C1)C(=O)C3=CC=CC=C3N2CCCN)C
How it was run: as §1

[18] = compound: CC1=C(C=C(C=C1)NC(=O)C2=CC(=CC=C2)C(C)(C)C#N)NC3=CC4=C(C=C3)N=CN(C4=O)C
How it was run: as §1

[19] = compound: CC1=C(C=C(C=C1)NC(=O)C2=CC(=CC=C2)N(C)C)NC(=O)C3=CC=C(C=C3)O
How it was run: as §1

[20] = compound: CC1=CC=C(C=C1)SC2=C3C=C(SC3=CN=C2)C(=O)N
How it was run: as §1

Measured: log2 fold change

CDK16 isoform 2 (UniProt Q00536)
Chain of UniProt Q00536 (Q00536 whole entry, looked up): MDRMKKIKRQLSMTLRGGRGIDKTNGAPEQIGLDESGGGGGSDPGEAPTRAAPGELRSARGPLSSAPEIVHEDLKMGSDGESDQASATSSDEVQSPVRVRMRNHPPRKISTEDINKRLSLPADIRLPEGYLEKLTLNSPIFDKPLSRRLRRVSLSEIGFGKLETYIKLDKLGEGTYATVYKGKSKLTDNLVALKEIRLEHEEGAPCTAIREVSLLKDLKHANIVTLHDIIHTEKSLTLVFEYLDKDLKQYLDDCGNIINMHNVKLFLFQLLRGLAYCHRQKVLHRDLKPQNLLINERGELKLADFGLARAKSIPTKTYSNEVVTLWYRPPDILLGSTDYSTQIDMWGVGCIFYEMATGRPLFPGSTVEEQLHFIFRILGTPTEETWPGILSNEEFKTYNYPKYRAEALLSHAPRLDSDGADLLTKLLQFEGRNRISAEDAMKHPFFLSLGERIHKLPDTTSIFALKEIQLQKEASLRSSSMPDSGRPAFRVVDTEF
inactive: [1] -0.061 | [2] 0.002 | [3] 0.016 | [4] 0 | [5] -0.005 | [6] -0.017 | [7] 0.151 | [8] 0.004 | [9] -0.007 | [10] 0.03 | [11] 0.025 | [12] 0.28 | [13] 0.016 | [14] 0.009 | [15] -0.089 | [16] -0.023 | [17] -0.007 | [18] -0.037 | [19] -0.024 | [20] -0.141

BLOC1S6 (UniProt Q9UL45)
inactive: [1] -0.008 | [2] 0.007 | [3] 0.029 | [4] 0.027 | [5] 0.001 | [6] 0.002 | [7] -0.004 | [8] 0.093 | [9] -0.01 | [10] -0.031 | [11] 0.156 | [12] -0.07 | [13] 0.015 | [14] 0.061 | [15] -0.029 | [16] 0.014 | [17] -0.033 | [18] -0.001 | [19] -0.017 | [20] 0.012

BUD23 isoform 3 (UniProt O43709)
inactive: [1] 0.074 | [2] -0.046 | [3] 0.009 | [4] -0.008 | [5] -0.097 | [6] -0.02 | [7] -0.01 | [8] -0.026 | [9] -0.033 | [10] -0.017 | [11] -0.017 | [12] -0.007 | [13] 0.089 | [14] -0.002 | [15] -0.064 | [16] -0.004 | [17] 0.119 | [18] -0.056 | [19] -0.023 | [20] -0.001

ATG13 isoform 2 (UniProt O75143)
Chain of UniProt O75143 (O75143 whole entry, looked up): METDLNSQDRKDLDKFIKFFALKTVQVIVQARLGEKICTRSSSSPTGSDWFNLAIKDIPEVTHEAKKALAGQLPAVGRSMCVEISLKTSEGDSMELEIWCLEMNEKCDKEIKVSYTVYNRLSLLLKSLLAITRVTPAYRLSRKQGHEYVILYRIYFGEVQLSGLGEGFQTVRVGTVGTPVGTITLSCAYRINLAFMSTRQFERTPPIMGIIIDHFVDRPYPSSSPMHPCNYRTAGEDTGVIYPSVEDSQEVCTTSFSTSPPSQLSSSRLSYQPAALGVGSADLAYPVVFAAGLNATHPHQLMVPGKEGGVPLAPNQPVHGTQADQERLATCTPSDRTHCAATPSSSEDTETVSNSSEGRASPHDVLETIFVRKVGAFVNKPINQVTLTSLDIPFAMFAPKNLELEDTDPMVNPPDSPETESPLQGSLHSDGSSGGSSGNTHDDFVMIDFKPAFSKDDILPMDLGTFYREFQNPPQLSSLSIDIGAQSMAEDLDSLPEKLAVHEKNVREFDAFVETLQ
inactive: [1] 0.019 | [2] -0.055 | [3] -0.033 | [4] 0.021 | [5] -0.001 | [6] -0.004 | [7] 0.02 | [8] -0.031 | [9] 0.019 | [10] 0.006 | [11] 0.01 | [12] 0.011 | [13] -0.003 | [14] -0.018 | [15] 0.004 | [16] 0 | [17] -0.006 | [18] 0.048 | [19] -0.024 | [20] 0.016

CALB2 (UniProt P22676)
inactive: [1] 0.021 | [2] 0.045 | [3] -0.04 | [4] -0.103 | [5] -0.077 | [6] 0.02 | [7] 0.043 | [8] 0.056 | [9] 0.065 | [10] 0.08 | [11] 0.085 | [12] 0.016 | [13] 0 | [14] -0.083 | [15] -0.093 | [16] -0.025 | [17] -0.116 | [18] 0.028 | [19] -0.039 | [20] -0.014

C1orf112 (UniProt Q9NSG2)
inactive: [1] -0.053 | [2] 0.015 | [3] 0.079 | [4] -0.008 | [5] -0.057 | [6] 0.026 | [7] 0 | [8] -0.046 | [9] 0.054 | [10] -0.034 | [11] 0.014 | [12] 0.038 | [13] 0.022 | [14] -0.061 | [15] 0.017 | [16] 0.067 | [17] -0.085 | [18] -0.029 | [19] 0.036 | [20] 0.091

CDC42EP4 (UniProt Q9H3Q1)
inactive: [1] 0.025 | [2] -0.053 | [3] -0.005 | [4] 0.017 | [5] -0.109 | [6] 0.007 | [7] 0.044 | [8] -0.069 | [9] 0.054 | [10] -0.055 | [11] 0.07 | [12] -0.014 | [13] 0.034 | [14] -0.006 | [15] 0.01 | [16] 0.024 | [17] 0.026 | [18] 0.155 | [19] -0.018 | [20] -0.035

BNIP1 (UniProt Q12981)
Chain of UniProt Q12981 (Q12981 whole entry, looked up): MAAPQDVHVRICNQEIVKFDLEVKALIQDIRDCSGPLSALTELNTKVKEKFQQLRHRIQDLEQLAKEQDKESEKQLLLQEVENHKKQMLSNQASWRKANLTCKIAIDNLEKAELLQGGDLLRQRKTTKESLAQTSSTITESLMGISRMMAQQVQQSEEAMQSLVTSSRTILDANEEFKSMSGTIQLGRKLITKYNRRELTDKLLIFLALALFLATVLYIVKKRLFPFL
inactive: [1] -0.028 | [2] 0.05 | [3] -0.048 | [4] -0.011 | [5] -0.026 | [6] 0.071 | [7] -0.009 | [8] 0.002 | [9] 0.018 | [10] -0.004 | [11] 0.038 | [12] 0.005 | [13] 0.01 | [14] -0.011 | [15] 0.051 | [16] 0.046 | [17] 0.005 | [18] 0.002 | [19] 0.024 | [20] 0.012

CBR1 (UniProt P16152)
Chain of UniProt P16152 (P16152 whole entry, looked up): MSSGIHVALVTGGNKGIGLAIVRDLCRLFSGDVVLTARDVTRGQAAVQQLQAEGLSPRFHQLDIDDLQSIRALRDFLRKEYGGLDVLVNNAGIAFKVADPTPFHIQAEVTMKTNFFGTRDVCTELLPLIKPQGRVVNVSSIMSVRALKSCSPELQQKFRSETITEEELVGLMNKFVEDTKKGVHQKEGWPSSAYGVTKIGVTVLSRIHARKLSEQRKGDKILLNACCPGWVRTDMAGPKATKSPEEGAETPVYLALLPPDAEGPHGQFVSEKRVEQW
inactive: [1] 0.011 | [2] 0.025 | [3] -0.001 | [4] 0.003 | [5] 0.016 | [6] 0.047 | [7] -0.001 | [8] -0.008 | [9] -0.006 | [10] -0.033 | [11] 0.04 | [12] -0.017 | [13] 0.009 | [14] 0.006 | [15] 0.001 | [16] -0.032 | [17] 0.045 | [18] -0.015 | [19] 0.02 | [20] -0.003

CAMK2G isoform 8 (UniProt Q13555)
Chain of UniProt Q13555 (Q13555 whole entry, looked up): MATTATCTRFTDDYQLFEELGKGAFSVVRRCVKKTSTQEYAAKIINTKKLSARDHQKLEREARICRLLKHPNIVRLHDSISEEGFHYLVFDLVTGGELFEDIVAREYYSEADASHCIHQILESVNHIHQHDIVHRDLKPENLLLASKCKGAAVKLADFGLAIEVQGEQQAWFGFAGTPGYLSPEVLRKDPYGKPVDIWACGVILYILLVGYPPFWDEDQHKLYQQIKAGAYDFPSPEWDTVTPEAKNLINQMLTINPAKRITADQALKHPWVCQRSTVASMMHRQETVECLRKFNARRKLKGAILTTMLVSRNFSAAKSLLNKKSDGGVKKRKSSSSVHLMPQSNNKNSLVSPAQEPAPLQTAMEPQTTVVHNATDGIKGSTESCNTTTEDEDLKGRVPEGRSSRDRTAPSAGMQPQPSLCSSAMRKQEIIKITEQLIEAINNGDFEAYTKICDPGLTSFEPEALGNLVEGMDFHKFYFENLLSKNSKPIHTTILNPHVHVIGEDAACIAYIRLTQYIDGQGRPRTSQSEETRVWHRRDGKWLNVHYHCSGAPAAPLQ
inactive: [1] 0.009 | [2] -0.193 | [3] 0.027 | [4] -0.094 | [5] 0.018 | [6] -0.027 | [7] 0.116 | [8] 0.026 | [9] 0.044 | [10] 0.036 | [11] 0.036 | [12] 0.173 | [13] -0.022 | [14] 0.009 | [15] -0.001 | [16] -0.019 | [17] 0.073 | [18] -0.03 | [19] 0.05 | [20] -0.027

CES2 isoform 4 (UniProt O00748)
active: [11] 0.431
inactive: [1] -0.014 | [2] 0.006 | [3] -0.012 | [4] 0.041 | [5] -0.035 | [6] 0.087 | [7] -0.067 | [8] 0.053 | [9] -0.031 | [10] 0.075 | [12] -0.048 | [13] -0.031 | [14] 0.057 | [15] -0.004 | [16] 0.202 | [17] -0.128 | [18] 0.079 | [19] -0.019 | [20] -0.025

C3 (UniProt P01024)
Chain of UniProt P01024 (P01024 whole entry, looked up): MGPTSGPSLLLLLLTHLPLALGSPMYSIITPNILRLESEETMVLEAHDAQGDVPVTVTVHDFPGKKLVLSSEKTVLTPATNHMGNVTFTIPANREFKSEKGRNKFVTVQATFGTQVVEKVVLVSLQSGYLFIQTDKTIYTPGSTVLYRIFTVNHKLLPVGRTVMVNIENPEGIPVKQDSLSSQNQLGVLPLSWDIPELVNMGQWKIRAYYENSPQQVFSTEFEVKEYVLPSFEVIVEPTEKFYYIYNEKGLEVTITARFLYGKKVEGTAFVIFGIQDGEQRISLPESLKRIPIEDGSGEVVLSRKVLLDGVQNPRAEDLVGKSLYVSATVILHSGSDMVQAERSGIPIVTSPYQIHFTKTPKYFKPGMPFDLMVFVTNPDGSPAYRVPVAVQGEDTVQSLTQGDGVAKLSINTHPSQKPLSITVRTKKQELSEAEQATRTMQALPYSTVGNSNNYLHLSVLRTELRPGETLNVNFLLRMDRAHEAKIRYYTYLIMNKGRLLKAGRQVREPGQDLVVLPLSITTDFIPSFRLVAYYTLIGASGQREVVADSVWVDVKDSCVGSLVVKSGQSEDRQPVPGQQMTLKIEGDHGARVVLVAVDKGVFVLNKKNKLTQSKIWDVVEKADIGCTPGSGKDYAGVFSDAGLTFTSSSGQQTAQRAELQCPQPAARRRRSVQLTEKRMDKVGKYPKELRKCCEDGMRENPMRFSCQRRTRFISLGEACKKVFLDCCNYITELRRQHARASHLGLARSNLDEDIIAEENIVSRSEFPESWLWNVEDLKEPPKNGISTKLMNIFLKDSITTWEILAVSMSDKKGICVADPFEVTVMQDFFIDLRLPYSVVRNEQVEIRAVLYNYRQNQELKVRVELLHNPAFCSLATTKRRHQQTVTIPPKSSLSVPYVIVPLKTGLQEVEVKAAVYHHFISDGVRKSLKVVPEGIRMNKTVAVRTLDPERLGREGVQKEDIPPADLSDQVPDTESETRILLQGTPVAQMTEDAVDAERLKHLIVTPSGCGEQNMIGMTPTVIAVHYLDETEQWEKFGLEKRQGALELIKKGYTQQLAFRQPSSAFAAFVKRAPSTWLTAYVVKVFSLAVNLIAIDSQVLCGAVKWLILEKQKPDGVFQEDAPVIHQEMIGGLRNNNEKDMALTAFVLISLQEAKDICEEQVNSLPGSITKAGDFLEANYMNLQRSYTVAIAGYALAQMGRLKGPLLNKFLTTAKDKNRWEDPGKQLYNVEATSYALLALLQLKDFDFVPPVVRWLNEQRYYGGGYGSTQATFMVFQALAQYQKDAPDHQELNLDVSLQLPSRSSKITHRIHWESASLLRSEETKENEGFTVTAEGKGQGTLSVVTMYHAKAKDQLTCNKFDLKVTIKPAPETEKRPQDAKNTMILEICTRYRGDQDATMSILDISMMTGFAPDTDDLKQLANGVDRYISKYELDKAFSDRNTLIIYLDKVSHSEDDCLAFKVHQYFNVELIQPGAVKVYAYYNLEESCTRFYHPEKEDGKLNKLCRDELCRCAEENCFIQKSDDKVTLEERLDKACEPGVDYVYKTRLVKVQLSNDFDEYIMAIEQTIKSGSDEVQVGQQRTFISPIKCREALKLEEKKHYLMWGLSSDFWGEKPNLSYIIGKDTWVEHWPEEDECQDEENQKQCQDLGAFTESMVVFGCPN
inactive: [1] 0.016 | [2] -0.031 | [3] 0 | [4] 0.004 | [5] -0.036 | [6] 0.151 | [7] -0.061 | [8] -0.042 | [9] 0.01 | [10] -0.014 | [11] -0.047 | [12] -0.011 | [13] -0.077 | [14] -0.032 | [15] 0.865 | [16] 0.243 | [17] -0.004 | [18] 0.01 | [19] 0.026 | [20] 0.001

CARS isoform 3 (UniProt P49589)
inactive: [1] 0.008 | [2] -0.029 | [3] 0.018 | [4] -0.018 | [5] -0.006 | [6] 0.022 | [7] -0.032 | [8] -0.024 | [9] 0.015 | [10] 0.001 | [11] -0.012 | [12] 0.015 | [13] -0.016 | [14] 0.033 | [15] -0.016 | [16] -0.001 | [17] 0.015 | [18] -0.032 | [19] 0.009 | [20] 0.016

CD63 (UniProt P08962)
Chain of UniProt P08962 (P08962 whole entry, looked up): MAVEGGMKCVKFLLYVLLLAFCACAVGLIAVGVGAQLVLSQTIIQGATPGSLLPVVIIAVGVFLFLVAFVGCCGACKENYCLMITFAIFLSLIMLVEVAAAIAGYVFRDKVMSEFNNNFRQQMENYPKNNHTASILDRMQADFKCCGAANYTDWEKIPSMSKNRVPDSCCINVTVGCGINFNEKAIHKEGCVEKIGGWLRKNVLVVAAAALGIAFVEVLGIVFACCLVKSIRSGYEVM
inactive: [1] -0.042 | [2] 0.026 | [3] -0.031 | [4] 0.047 | [5] 0.057 | [6] -0.114 | [7] -0.038 | [8] 0.018 | [9] -0.016 | [10] 0.066 | [11] -0.012 | [12] -0.063 | [13] 0.078 | [14] -0.023 | [15] 0.017 | [16] 0.005 | [17] 0.049 | [18] 0 | [19] 0.039 | [20] 0.023

CCNY (UniProt Q8ND76)
Chain of UniProt Q8ND76 (Q8ND76 whole entry, looked up): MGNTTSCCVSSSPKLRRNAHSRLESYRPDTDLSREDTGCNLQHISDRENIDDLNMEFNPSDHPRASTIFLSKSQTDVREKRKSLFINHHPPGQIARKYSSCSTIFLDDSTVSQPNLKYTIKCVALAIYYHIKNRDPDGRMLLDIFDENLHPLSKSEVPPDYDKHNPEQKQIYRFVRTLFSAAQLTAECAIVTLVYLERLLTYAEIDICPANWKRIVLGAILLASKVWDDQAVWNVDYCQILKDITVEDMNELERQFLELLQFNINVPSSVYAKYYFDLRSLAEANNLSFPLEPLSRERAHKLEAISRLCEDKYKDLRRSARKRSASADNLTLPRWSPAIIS
inactive: [1] -0.082 | [2] -0.033 | [3] 0.041 | [4] -0.037 | [5] 0.052 | [6] 0 | [7] 0.168 | [8] -0.016 | [9] -0.032 | [10] 0.063 | [11] 0 | [12] -0.013 | [13] -0.046 | [14] -0.099 | [15] 0.014 | [16] -0.036 | [17] 0.023 | [18] 0.063 | [19] 0.078 | [20] 0.001

CBFA2T3 (UniProt O75081)
Chain of UniProt O75081 (O75081 whole entry, looked up): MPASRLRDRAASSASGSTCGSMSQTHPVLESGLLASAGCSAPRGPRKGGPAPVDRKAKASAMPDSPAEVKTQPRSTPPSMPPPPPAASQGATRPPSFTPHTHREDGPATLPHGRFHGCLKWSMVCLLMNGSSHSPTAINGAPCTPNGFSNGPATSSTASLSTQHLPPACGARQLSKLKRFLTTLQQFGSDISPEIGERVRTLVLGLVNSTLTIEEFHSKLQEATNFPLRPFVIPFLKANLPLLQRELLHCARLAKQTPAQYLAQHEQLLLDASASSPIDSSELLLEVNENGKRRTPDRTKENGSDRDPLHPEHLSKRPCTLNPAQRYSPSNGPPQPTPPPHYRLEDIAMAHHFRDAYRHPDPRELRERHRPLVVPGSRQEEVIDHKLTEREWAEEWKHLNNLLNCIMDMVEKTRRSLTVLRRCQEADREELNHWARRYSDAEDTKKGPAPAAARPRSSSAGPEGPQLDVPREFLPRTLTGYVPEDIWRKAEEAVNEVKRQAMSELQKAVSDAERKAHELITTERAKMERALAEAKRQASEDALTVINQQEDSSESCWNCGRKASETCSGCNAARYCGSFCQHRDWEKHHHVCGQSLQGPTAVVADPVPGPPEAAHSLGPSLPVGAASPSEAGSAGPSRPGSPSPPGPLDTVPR
inactive: [1] -0.012 | [2] -0.01 | [3] -0.002 | [4] -0.006 | [5] 0.016 | [6] 0.004 | [7] -0.01 | [8] -0.043 | [9] -0.093 | [10] -0.027 | [11] 0.005 | [12] 0.016 | [13] 0.019 | [14] -0.005 | [15] -0.013 | [16] -0.001 | [17] 0.003 | [18] -0.016 | [19] 0.022 | [20] -0.005
